Measured values from PubChem BioAssay (NCI).
Several values for one entry are separate records, joined by “and”; a condition that tells them apart may be missing. Equal entries are not always repeated. The panel holds about 79,000 compounds, 15% with a hit somewhere; the sample as a whole holds those more often. More than one record can exist for a structure, and the calls need not agree. Activity calls are given as the source filed them. No stated cut-off is given here; in the data, active means growth inhibition above about 70%; inactive means the rest.

Tests used:
[1] = NCI Yeast Anticancer Drug Screen. Data for the rad50 strain (AID 155);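 further: 0% = growth of vehicle-only cultures of the same strain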; conditions: S. cerevisiae rad50 strain growth inhibition, stronger effect = higher value
Summary of the method: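 Growth of the mutant yeast was measured after compound exposure and referenced to vehicle-treated cultures.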

[2] = NCI Yeast Anticancer Drug Screen. Data for the mec2-1 strain (AID 157); conditions: S. cerevisiae mec2-1 strain, stronger effect = higher value
Summary of the method: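 Readout is yeast growth inhibition, normalised to vehicle-treated controls, in the mec2-1 strain exposed to compound.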

[3] = NCI Yeast Anticancer Drug Screen. Data for the sgs1 mgt1 strain (AID 161);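 further: 0% = growth of cultures given vehicle only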; conditions: S. cerevisiae sgs1 mgt1 strain, stronger effect = higher value
Summary of the method: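 This yeast growth screen uses a strain with defined DNA-repair lesions; compound-treated growth is compared with vehicle-treated growth.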

[4] = NCI Yeast Anticancer Drug Screen. Data for the cln2 rad14 strain (AID 165);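 further: 0% = growth equal to vehicle treated cultures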; conditions: S. cerevisiae cln2 rad14 strain, stronger effect = higher value
Summary of the method: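 Relative to vehicle controls, growth inhibition of compound-treated cln2 rad14 yeast was recorded.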

[5] = NCI Yeast Anticancer Drug Screen. Data for the bub3 strain (AID 167); conditions: S. cerevisiae bub3 mutant strain, stronger effect = higher value
Summary of the method: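 Whole-cell yeast assay. The mutant strain was incubated with compounds, and growth inhibition was determined by comparison with vehicle-treated cells.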

[6] = NCI Yeast Anticancer Drug Screen. Data for the mlh1 rad18 strain (AID 175); conditions: S. cerevisiae mlh1 rad18 strain growth inhibition, stronger effect = higher value
Summary of the method: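 Test agents were incubated with a yeast strain of defined genotype (DNA damage repair defect). Inhibition of growth was derived by comparison with vehicle-exposed cultures.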

[7] = at 5.0 µM (retest, dose inferred, filed as 0.5)
[8] = at 50.0 µM (retest, dose inferred, filed as 5.0)

Structure (SMILES) | growth inhibition [1, 7] | growth inhibition [1, 8] | growth inhibition ([1]; at 50.0 µM) | growth inhibition [2, 7] | growth inhibition [2, 8] | growth inhibition ([2]; at 50.0 µM) | growth inhibition [3, 7] | growth inhibition [3, 8] | growth inhibition ([3]; at 50.0 µM) | growth inhibition [4, 7] | growth inhibition [4, 8] | growth inhibition ([4]; at 50.0 µM) | growth inhibition [5, 7] | growth inhibition [5, 8] | growth inhibition ([5]; at 50.0 µM) | growth inhibition [6, 7] | growth inhibition [6, 8] | growth inhibition ([6]; at 50.0 µM)
CNC(=O)OCCN1c2ccccc2Sc2ccccc21 | -22% (inactive) | 93% (active) | 89.5% (active) | -9% (inactive) | 68% (inactive) | 92% (active) | 8% (inactive) | 91% (active) | 93.3% (active) | -1% (inactive) | 82% (active) | 90.3% (active) | 0% (inactive) | 95% (active) | 92% (active) | -9% (inactive) | 92% (active) | 91.5% (active)
COc1ccc(COc2ccc(C(=O)CCN3CCOCC3)cc2)cc1 | 47% (inactive) | 62% (inactive) | 96.8% (active) | 38% (inactive) | 80% (active) | 96.5% (active) | 61% (inactive) | 87% (active) | 97% (active) | 40% (inactive) | 46% (inactive) | 93.8% (active) | 51% (inactive) | 80% (active) | 97.4% (active) | 51% (inactive) | 77% (active) | 96.8% (active)
O=C(CNCc1ccccc1)Oc1c(Cl)c(Cl)c(Cl)c(Cl)c1Cl | 3% (inactive) | 32% (inactive) | 72.5% (active) | 22% (inactive) | 43% (inactive) | 62.5% (inactive) | -13% (inactive) | 55% (inactive) | 85.2% (active) | -5% (inactive) | 11% (inactive) | 51.4% (inactive) | -4% (inactive) | 31% (inactive) | 20% (inactive) | 29% (inactive) | 73% (active) | 64.7% (inactive)
O=S(=O)(O)c1ccc(-c2c3nc(c(-c4ccc(S(=O)(=O)O)cc4)c4ccc([nH]4)c(-c4ccc(S(=O)(=O)O)cc4)c4nc(c(-c5ccc(S(=O)(=O)O)cc5)c5ccc2[nH]5)C=C4)C=C3)cc1 | 61% (inactive) and 82% (active) | 94% (active) and 91% (active) | 92.8% (active) and 94.3% (active) | 72% (active) and 96% (active) | 97% (active) and 95% (active) | 96.8% (active) and 87.5% (active) | 74% (active) and 68% (inactive) | 29% (inactive) and 51% (inactive) | 94.8% (active) and 91.8% (active) | 32% (inactive) and 40% (inactive) | 80% (active) and 67% (inactive) | 91.8% (active) and 91.4% (active) | 51% (inactive) and 64% (inactive) | 92% (active) and 83% (active) | 93.6% (active) and 92.8% (active) | 74% (active) and 93% (active) | 92% (active) and 93% (active) | 96% (active) and 91.2% (active)
CC[N+](CC)=c1ccc2nc3c(cc(N)c4ccccc43)oc-2c1 | -8% (inactive) | 42% (inactive) | 71.5% (active) and -20.9% (inactive) | -1% (inactive) | 39% (inactive) | 52.5% (inactive) and -17.7% (inactive) | -9% (inactive) | 42% (inactive) | 38.1% (inactive) | -14% (inactive) | 7% (inactive) | 38% (inactive) | -4% (inactive) | 19% (inactive) | 63% (inactive) | -6% (inactive) | 27% (inactive) | 68.8% (inactive) and -28.9% (inactive)
CC1=C(C(=O)Nc2c(C)cccc2C)C(c2ccc3c(c2)OCO3)C(C(=O)Nc2c(C)cccc2C)=C(C)N1 | 25% (inactive) | 25% (inactive) | 81.9% (active) | 19% (inactive) | 19% (inactive) | 86.9% (active) | 4% (inactive) | 4% (inactive) | 85.7% (active) | 16% (inactive) | 16% (inactive) | 79.5% (active) | 6% (inactive) | 6% (inactive) | 87.5% (active) | 7% (inactive) | 7% (inactive) | 82.7% (active)
COc1nc(NC2OC(CO)C(O)C(O)C2O)c(Cl)c(=O)n1C (stereo not given) | 1% (inactive) | 5% (inactive) | 17.7% (inactive) | 3% (inactive) | 0% (inactive) | 74.5% (active) | 2% (inactive) | -2% (inactive) | 87.3% (active) | 1% (inactive) | 3% (inactive) | 69.3% (inactive) | -1% (inactive) | -2% (inactive) | 71.2% (active) | -1% (inactive) | -3% (inactive) | 88.9% (active)
CNC(=O)N(C)CN(C)C(=O)NC | 0% (inactive) | 9% (inactive) | 17.1% (inactive) and 17.2% (inactive) | -1% (inactive) | 2% (inactive) | -11.9% (inactive) and 17.7% (inactive) | -3% (inactive) | 7% (inactive) | 4% (inactive) and 19.8% (inactive) | -4% (inactive) | -9% (inactive) | 26.8% (inactive) and 18.6% (inactive) | -5% (inactive) | -8% (inactive) | 2.8% (inactive) and -19.9% (inactive) | -5% (inactive) | 7% (inactive) | 3.75% (inactive) and 40.1% (inactive)
O=C1CSC(=S)N1c1ccc(Cl)c(C(F)(F)F)c1 | -1% (inactive) | 36% (inactive) | 97.5% (active) | 0% (inactive) | 11% (inactive) | 97.7% (active) | 6% (inactive) | 97% (active) | 98.9% (active) | -4% (inactive) | -10% (inactive) | 58.4% (inactive) | -6% (inactive) | 56% (inactive) | 98.5% (active) | 11% (inactive) | 95% (active) | 98.3% (active)
CC1=CC(C)(C)Nc2ccc(CSc3ccccc3)cc21 | 7% (inactive) | 25% (inactive) | 8.1% (inactive) and 36.4% (inactive) | -8% (inactive) | -17% (inactive) | 11.9% (inactive) and 5.5% (inactive) | -1% (inactive) | 10% (inactive) | 12.4% (inactive) and 13.9% (inactive) | -13% (inactive) | 6% (inactive) | -1.1% (inactive) and 19.8% (inactive) | -11% (inactive) | 6% (inactive) | 29.3% (inactive) and 60.9% (inactive) | 23% (inactive) | 16% (inactive) | 37.4% (inactive) and 15.6% (inactive)
CCN1CCC(O)(/C=C/c2ccc(C)cc2)C(C(=O)/C=C/c2ccc(C)cc2)C1 (stereo not given) | 20% (inactive) | 98% (active) | 90.1% (active) | 15% (inactive) | 99% (active) | 91.4% (active) | -29% (inactive) | 99% (active) | 91.2% (active) | 9% (inactive) | 99% (active) | 91.8% (active) | 14% (inactive) | 99% (active) | 90.6% (active) | 24% (inactive) | 98% (active) | 92.7% (active)
c1ccc2c(c1)[nH]c1c(N3CCOCC3)nnc(N3CCOCC3)c12 | 2% (inactive) | 1% (inactive) | 35.5% (inactive) | -5% (inactive) | 3% (inactive) | 44% (inactive) | -2% (inactive) | 0% (inactive) | 77.8% (active) | -2% (inactive) | -5% (inactive) | 35.3% (inactive) | 0% (inactive) | -1% (inactive) | 47.1% (inactive) | -6% (inactive) | -6% (inactive) | 83% (active)
O=S(c1cc(Cl)cc(Cl)c1O)c1cc(Cl)cc(Cl)c1O | 66% (inactive) | 99% (active) | 99.2% (active) | 39% (inactive) | 100% (active) | 99.5% (active) | 39% (inactive) | 100% (active) | 98% (active) | 40% (inactive) | 99% (active) | 99.5% (active) | 56% (inactive) | 100% (active) | 99.5% (active) | 44% (inactive) | 99% (active) | 99.5% (active)
C=C1CCC[C@@H]2[C@@](C)(Cc3cc(O)ccc3O)C(C)CC[C@]12C (stereo not given in full) | 16% (inactive) | 97% (active) | 97.5% (active) | 11% (inactive) | 97% (active) | 98.2% (active) | 25% (inactive) | 98% (active) | 97.7% (active) | -4% (inactive) | 97% (active) | 97.3% (active) | 0% (inactive) | 97% (active) | 97.8% (active) | 11% (inactive) | 96% (active) | 97.7% (active)
O=C(CC(=O)CC(O)(c1ccccc1)c1ccccc1)CC(=O)c1ccccc1 | -4% (inactive) | 95% (active) | 98.4% (active) | -10% (inactive) | 98% (active) | 98% (active) | 0% (inactive) | 98% (active) | 98% (active) | -11% (inactive) | 94% (active) | 98% (active) | -8% (inactive) | 96% (active) | 97.2% (active) | 30% (inactive) | 97% (active) | 98% (active)
